High-throughput results (PubChem BioAssay)
Only some compounds are listed: those with a hit (about 3.7% of all), similar ones and a draw of the others.
Nrf2 block: Nrf2 qHTS screen for inhibitors | A549 ARE-Fluc reporter, luciferase luminescence, 18-24 h | Potency, µM (top dose mostly 46 µM), without a hit: at the highest dose activity change, negative = inhibition, hits mostly inhibitors | hit rate 2.1% among 360,000; further: potency means the concentration at half of the fitted maximal effect; on the % scale 0 is the no-effect control and ±100 the full control effect; nearly all actives have a fitted effect of over 60% in size
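Nrf2 function is reported as luminescence of an ARE-controlled luciferase in A549 cells. Compounds were tested at several concentrations, and a CellTiter-Fluor read on the same wells flagged cytotoxicity.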
Nrf2 ARE act: qHTS of Nrf2 Activators; AID 624171, 2012; AREc32 ARE-luciferase reporter (MCF7-derived line), luminescence, 24 h; hit rate 0.31% among 410,000; Potency, µM (titrated, usually from 46.1 µM), for the others: at the top dose activation, hits mostly activators; further: potency means the concentration at half of the fitted maximal effect; % of control where 0% means no effect; nearly all actives have a fitted effect of over 65% in size
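AREc32 cells carrying an ARE-driven firefly luciferase reporter were seeded at 1000 cells/well in OPTI-MEM with 5% FBS, then exposed to compound for 24 hr at 37 deg C. Luminescence was read with Steady-Glo after 30 min at RT.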
TCR activator: Activators of T cell receptors: qHTS campaign | primary human leukocytes, anti-CD3, IL-2 HTRF, 48 h | Potency, µM (highest dose often 9.22 µM), without a hit: at the top dose activation of IL-2 secretion, actives largely listed as activators | 330,000 tested, under 10 active | AID 504894, 2011; further: % of control where 0% means no effect
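IL-2 release read by HTRF sandwich (Eu cryptate donor, d2 acceptor, 665 nm emission) after 48 hr exposure of primary human leukocytes to compound together with anti-CD3 beads in the absence of co-stimulatory signals.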
miR-21 act: qHTS Assay for Modulators of miRNAs and/orActivators of miR-21; HeLa miR-21 FLuc reporter, luciferase, 48 h; 340,000 tested, under 10 active; Potency, µM (series often up to 38.3 µM), for the others: at the top dose activity change, positive = activation, actives largely listed as activators; AID 2288, 2010;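 further: % of control where 0% means no effect; miR-21 action dims this reporter so a rising signal means less miR-21 action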
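HeLa cells stably expressing CMV-driven firefly luciferase with a downstream miR-21 binding sequence, endogenously expressing miR-21, were treated with titrations (up to about 40uM final) for 48 hours at 37 degree Celsius. Luciferase luminescence was read after lysis.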
ClpP mod: qHTS Assay for Activators of ClpP. ATP-dependent Clp protease proteolytic subunit (Bacillus subtilis (strain 168)), P80244. purified B. subtilis ClpP, FRET peptide cleavage, 20 min. Potency, µM (highest dose often 57.5 µM), without a hit: at the highest dose activity change, negative = active. hit rate 1.9% among 340,000. AID 651965, 2013; active means well fitted falling curve with a large enough effect; inconclusive means small, poorly fitted or top-dose-only effect; inactive means no such curve, though single readings can be large or run the other way; further: potency means the concentration at half of the fitted maximal effect; the source files actives as falling curves though it sought activators and does not explain the sign; nearly all actives have a fitted effect of over 65% in size
Target sequence (P80244 whole entry, looked up): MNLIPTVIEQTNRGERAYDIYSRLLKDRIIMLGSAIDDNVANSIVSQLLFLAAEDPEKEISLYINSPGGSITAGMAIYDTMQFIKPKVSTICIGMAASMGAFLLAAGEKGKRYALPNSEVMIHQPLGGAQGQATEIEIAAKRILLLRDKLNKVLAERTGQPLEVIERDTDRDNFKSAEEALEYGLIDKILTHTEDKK
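Buffer: 100 mM Tris/HCl pH8, 100 mM KCl, 0.05% low protease BSA, 2.5% glycerol, 0.01% Tween-20. ClpP 10 microg/mL final; 20 min RT; delta FRET normalized to ADEP and DMSO controls.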
A549 viability: Nrf2 qHTS screen for inhibitors: counterscreen for cytotoxicity. A549 ARE-Fluc cells, CellTiter-Fluor viability, 18-24 h. Potency, µM (titrated, usually from 46 µM), without a hit: top-dose activity change, negative = cytotoxicity, most hits filed as inhibitors. hit rate 0.16% among 390,000. AID 504648, 2011; further: potency means the concentration at half of the fitted maximal effect; on the % scale 0 is the no-effect control and ±100 the full control effect
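A549 ARE_Fluc cells in 5% FBS OPTI-MEM were exposed to compounds in concentration-response for 18-24 h at 37 deg C. Viability was read by CellTiter-Fluor fluorescence (Ex 405/Em 525) after 30 min, before the luciferase read.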
* = called active by the depositor; u = inconclusive; x = no result given; [ ] = remark or other dose. Unless noted, the call rests on the fitted dose curve; in most records, active means well fitted curve in the direction sought with a large enough effect; inconclusive means small, poorly fitted or top-dose-only effect, or another doubt; inactive means no such curve, though single readings can be large; an effect the other way counts as inactive or inconclusive.

SMILES	Nrf2 block	Nrf2 ARE act	TCR activator	miR-21 act	ClpP mod	A549 viability
Cc1ccc(NS(=O)(=O)c2ccc(OCC(=O)Nc3cccc([N+](=O)[O-])c3)c(C)c2)cc1	21µM*	3%	8%	20%	-2%	u
CC(C)CCNC(=O)COc1ccc2c3c(c(=O)oc2c1)CCC3	-21%	0%	-9%	0%	10µM*	1%
CCc1ccccc1NC(=O)Nc1ccc2c(c1)N(CC)C(=O)c1ccccc1S2	1%	-1%	x	-18%	-1%	8%
CN1/C(=C/C(=O)c2cccs2)Sc2ccccc21	x	x	x	-13%	x	x
CCCCCC(=O)Nc1cccc(C2=NOC3(C2)C[C@@H](C(N)=O)N(C(=O)CC(c2ccccc2)c2ccccc2)C3)c1 (some centres not stated)	21µM*	-3%	3%	u	-13%	u
CC1=CC(=O)N(c2cccc(C(F)(F)F)c2)C1c1ccc(Cl)cc1 (configuration not stated)	23µM*	0%	0%	23%	-2%	u
Oc1oc(-c2ccco2)nc1C=Nc1ccccc1	1%	13µM*	-6%	-9%	-5%	-2%
Cc1ccc(NC(=O)COc2ccc3oc4c(c3c2)CCCC4)c(C)c1	10%	0%	x	0%	1%	3%
Cc1ccc(N=C2NC(=O)/C(=C/c3cn(C)c4ccccc34)S2)cc1C	23µM*	0%	-2%[46.1 µM]	-18%	1%	-19%
Cn1c(CCN2CCCCC2)nc2cc(NS(=O)(=O)c3ccccc3)ccc21	-9%	u	-4%	4%	28µM*	16%
CN1/C(=C\C(=O)c2cccs2)Sc2ccccc21	x	4µM*	-5%	-15%	-3%	-28%
Nc1cc2sc(-c3ccc(C(=O)O)cc3)nc2cc1Cl	u	-1%	2%[46.1 µM]	-8%	4.5µM*	u
Cc1cc(C)cc(-n2c(SCC(=O)N3CCOCC3)nc3c([nH]c4ccccc43)c2=O)c1	x	1%	x	-5%	-10%	1%
O=[S+]([O-])(c1c(F)cccc1F)N1CCN([S+](=O)([O-])c2csc3ccccc23)CC1	-3%	x	x	x	x	17%
CCc1nnc(NC(=O)C(=O)c2cc(C)n(-c3ccccc3)c2C)s1	-2%	0%	x	0%	-2%	-2%
COCCCNC(=O)CN1C(=O)c2c(c3ccccc3n2C)C1c1ccc(OC)cc1 (configuration not stated)	-4%	5%	x	-3%	32µM*	-1%
CCOC(=O)c1ccccc1NC(=O)CCc1nc(-c2ccc(C)cc2)no1	1%	-1%	x	0%	u	2%
CCOC(=O)c1cccc(NC(=O)CC2C(=O)N(c3ccc(C)cc3)C(=O)N2Cc2cccc(OC)c2)c1 (configuration not stated)	u	5%	x	21%	-3%	4%
O=C(c1ccccc1)N1N=C(c2ccccc2O)CC1c1ccccc1 (configuration not stated)	-1%	3%	-1%	-4%	-3%	-1%
Cc1ccc(S(=O)(=O)NC2(C(=O)O)CCCC2)cc1	-1%	-1%	0%	x	35µM*	-4%
Cn1c(COc2ccc(Cl)cc2)nnc1SCc1ncc(-c2ccccc2)o1	16µM*	2%	x	15%	-4%	-30%
CCOc1ccc(-c2nnc(SCC(=O)Nc3cc(C)on3)o2)cc1	15µM*	-2%	5%	6%	x	-4%
Cc1nn(CC(=O)N2CCN(c3ccccn3)CC2)c(=O)c2cc3sccc3n12	29µM*	0%	-8%	0%	-5%	u
